# Bioassay records from PubChem BioAssay.
# This is a sample that favours compounds with a hit; in the whole collection about 10% have one here.
# G9a block: blocks human histone lysine methyltransferase G9a. Potency, µM (doses to about 102 µM), inactives show at the top dose activity, negative = inhibition, most hits filed as inhibitors. AID 504332. hit rate 8.8% among 350,000. Q96KQ7. G9a H3K9 monomethylation, AlphaScreen, 2 h; also: % is scaled to controls: 0 for no effect and ±100 for the full control effect; nearly all actives have a fitted effect of over 75% in size
#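 Compounds were preincubated with 20 nM G9a for 15 min, after which biotinylated H3K9 peptide (500 nM) and SAM (20 uM) started a 2 h room-temperature reaction. Monomethylated product was quantified by antibody-based AlphaScreen chemiluminescence.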
# GLS inh: blocks human kidney-isoform glutaminase activity. GLS enzymatic activity, qHTS titration. Potency, µM (series often up to 45.5 µM), for inactives: at the top dose activity change, negative = inhibition, most hits filed as inhibitors. hit rate 0.21% among 410,000. AID 624170; also: % is scaled to controls: 0 for no effect and ±100 for the full control effect
# Target sequence (O94925 whole entry, looked up, canonical isoform): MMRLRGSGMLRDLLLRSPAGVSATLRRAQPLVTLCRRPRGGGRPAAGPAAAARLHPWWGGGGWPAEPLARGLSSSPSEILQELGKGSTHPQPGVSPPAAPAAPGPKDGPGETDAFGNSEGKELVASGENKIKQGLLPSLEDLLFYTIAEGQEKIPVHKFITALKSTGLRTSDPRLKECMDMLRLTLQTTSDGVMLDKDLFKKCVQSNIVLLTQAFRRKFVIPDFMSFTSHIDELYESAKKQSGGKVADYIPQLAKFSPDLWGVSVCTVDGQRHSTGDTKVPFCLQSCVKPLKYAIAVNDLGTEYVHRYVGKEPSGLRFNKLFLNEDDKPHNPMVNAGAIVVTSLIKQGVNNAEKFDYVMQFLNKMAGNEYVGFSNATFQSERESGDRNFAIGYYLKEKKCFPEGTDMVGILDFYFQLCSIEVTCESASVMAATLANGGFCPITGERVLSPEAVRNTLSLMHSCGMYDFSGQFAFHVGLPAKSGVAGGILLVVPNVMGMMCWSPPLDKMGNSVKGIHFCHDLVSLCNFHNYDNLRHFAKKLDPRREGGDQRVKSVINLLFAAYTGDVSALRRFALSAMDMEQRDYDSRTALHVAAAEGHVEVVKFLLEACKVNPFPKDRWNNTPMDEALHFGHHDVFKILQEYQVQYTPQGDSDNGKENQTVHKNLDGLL
#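 Glutamate formation by hKGA was monitored fluorometrically using coupled glutamate oxidase, HRP and Amplex Red. Substrate was added as 1 mM L-glutamine solution; incubation was 30 min at RT after an initial read.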
# HP1b chromo inh: inhibitors of HP1-beta chromodomain binding to methylated histone tails | AID 540317 | P83916 | AlphaScreen HP1-beta / biotin-H3K9me3 peptide binding | Potency, µM (series often up to 114 µM), without a hit: top-dose activity change, negative = inhibition, most hits filed as inhibitors | hit rate 0.56% among 390,000; also: nearly all actives have a fitted effect of over 70% in size
#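 HP1-beta protein (50 nM final) preincubated 30 min at room temperature with biotinylated H3(1-18)K9me3 peptide (50 nM) in PBS pH 7.4, 0.01% Tween-20, then compound added for 30 min. AlphaScreen streptavidin donor/nickel chelate acceptor beads (10 ug/mL final), 30 min dark, luminescence read.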
# JMJD2A Tudor: JMJD2A Tudor domain (human) inhibition; Potency, µM (top dose mostly 114 µM), inactives show top-dose activity change, negative = inhibition, usual class: inhibitors; AlphaScreen JMJD2A-Tudor / H3K4me3 peptide binding; hit rate 4.4% among 390,000; O75164; also: % is scaled to controls: 0 for no effect and ±100 for the full control effect; nearly all actives have a fitted effect of over 50% in size
# BAZ2B block: inhibitors of human BAZ2B bromodomain; Q9UIF8; AlphaScreen BAZ2B-H3K14Ac peptide displacement; Potency, µM (titrated, usually from 114 µM), for the others: at the highest dose activity change, negative = inhibition, usual class: inhibitors; hit rate 4.4% among 360,000; AID 504333; also: % is scaled to controls: 0 for no effect and ±100 for the full control effect; nearly all actives have a fitted effect of over 60% in size
#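 Protein-peptide AlphaScreen: BAZ2B 50 nM, b-H3K14Ac 50 nM, 1x PBS pH 7.4 + 0.01% Tween-20. Preincubation 30 min RT; cpd 30 min RT (top 110 uM); beads 20 min RT, light-protected.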
# The depositor's hits bear a star; ? = inconclusive; . = no result given; [ ] = remark or other dose. Calls follow the shape of the dose curve; as a rule, active = well fitted curve in the direction sought with a large enough effect; inconclusive = small, poorly fitted or top-dose-only effect, or another doubt; inactive = no such curve, though single readings can be large; an effect the other way counts as inactive or inconclusive. Potency is read from the fitted curve at half-maximal effect.
SMILES,G9a block,GLS inh,HP1b chromo inh,JMJD2A Tudor,BAZ2B block
CC1CCC(N2CCN(C(=O)c3ccccc3F)CC2)CC1 (stereo not given),15.8µM*,-0.2%,?,28.2µM*,79.4µM*
Cc1ccc(S(=O)(=O)NCCC(=O)NCc2ccccn2)cc1,6.7%,-1.0%,3.2%,-7.9%,-2.3%
COc1ccccc1C=NN1CCCCCC1,.,-9.5%,?,44.7µM*,.
O=C(CCl)N1N=C(c2ccco2)CC1c1ccco1 (stereo not given),50.1µM*,?,50.1µM*,44.7µM*,44.7µM*
CCCCn1c(N)c(N(Cc2ccccc2OC)C(=O)CN2C(=O)NC(C)(c3ccccc3)C2=O)c(=O)[nH]c1=O (stereo not given),5.62µM*,32.0%,7.4%,-17.1%,0.3%
COc1ccc(-n2ncc(C(=O)N3CCOCC3)c2C2CCN(C(=O)OC(C)(C)C)CC2)cc1,4.7%[59 µM],-10.9%,-5.3%,-32.4%,-0.9%[57.1 µM]
COc1ccc(CN2C(=O)Cc3c2nc(N)c2c(N)nc(N4CCOCC4)c(C#N)c32)cc1,-29.6%[12.7 µM],3.8%,14.4%,-6.5%,-26.6%
CN1CCN(C(=O)CCNC(=O)Cn2cnc3ccccc3c2=O)CC1,-6.5%,-10.3%,33.8%,-12.6%,1.4%
c1ccc2c3c([nH]c2c1)C(C1CCCCC1)N(Cc1ncc[nH]1)CC3 (stereo not given),44.7µM*,?,-6.9%,?,?
CCCCC(=O)OCC(=O)[C@]1(O)Cc2c(O)c3c(c(O)c2[C@H](OC2CC(NC(=O)C(F)(F)F)C(O)C(C)O2)C1)C(=O)c1c(OC)cccc1C3=O (stereo not given in full),8.91µM*,10.0%,.,.,.
CC(C)C[C@H](NS(=O)(=O)c1ccc(Br)cc1)C(=O)O,-43.8%,-2.2%,-6.5%,89.1µM*,4.0%
Cc1csc(SCC(=O)NC(=O)NC2CCCC2)n1,44.7µM*,-0.1%,35.5%,-15.4%,-6.4%
Cc1cccc(NC(=O)CNC(=O)COC(=O)CCS(=O)(=O)c2ccccc2)c1C,30.0%,4.8%,7.3%,-16.7%,-9.2%
O=C(N/N=C/c1ccco1)c1cc(-c2ccccc2)n[nH]1,-9.2%[59 µM],-8.7%,28.0%,2.3%[11.4 µM],2.1%
CC(=O)OCCn1c(C)[n+](CCOC(C)=O)c2cc(Cl)c(Cl)cc21,50.1µM*,-3.7%,14.6%,-9.0%,-1.1%
Cn1cnnc1SCC(=O)c1cc2ccccc2o1,?,2.2%,61.6%,-8.5%,-39.0%
O=C(O)CCC(=O)N1CCc2c([nH]c3ccccc23)C1C(F)(F)F (stereo not given),16.5%,6.2%,31.1%,-21.2%,-13.0%
O=C(N/N=C/c1ccc(OC(=O)c2ccccc2)cc1)c1cccnc1,20µM*,8.4%,?,-27.8%,?
CC(=O)Nc1ccc(C(=O)NNC(=O)C2CC2)cc1,.,9.8%,26.0%,-2.2%,-6.4%
COc1cc(/C=C2/SC(=S)N(CCC(=O)N3CCN(C)CC3)C2=O)cc(OC)c1OC,.,-9.9%,.,.,.
O=C(Cc1ccc(Cl)cc1)NCCCn1ccnc1,-16.1%[59 µM],1.0%,21.4%,-18.8%,-5.2%
CCC(Sc1ncccc1C(=O)O)C(=O)N1CCOCC1 (stereo not given),?,-0.4%,48.8%,5.62µM*,?
CC(C)(C)C(=O)Cn1c(=O)n(-c2ccc(F)cc2F)c(=O)c2sccc21,9.5%[59 µM],0.5%,28.4%,-0.7%,-3.5%
COc1ccc(/C=N/NC(=O)CN2CCSCC2)cc1C,?,9.5%,?,3.55µM*,50.1µM*
N=c1n(CCN2CCCCC2)c2ccccc2n1CC(=O)c1cccc([N+](=O)[O-])c1,44.7µM*,17.3%,14.1%,-23.6%,?
SMILES,G9a block,GLS inh,HP1b chromo inh,JMJD2A Tudor,BAZ2B block
COc1cc(-c2nnc(SCC(=O)N3CCCC3)o2)cc(OC)c1OC,-16.8%[59 µM],2.1%,-19.6%,-12.3%,30.5%
O=C1CC(N2CCOCC2)C(=O)N1c1cccc(Cl)c1 (stereo not given),44.7µM*,-0.4%,56.4%,-6.6%,8.9%
Cc1cc(C)n2nc(SCC(=O)NC3CCCCC3)nc2n1,44.7µM*,1.5%,53.5%,23.3%,-1.0%
CCOC(=O)N1CCN(C(=O)c2ccc(CSc3ccc(Cl)cc3)cc2)CC1,-3.3%,-2.0%,-8.0%,44.7µM*,-20.0%
CCCCNC(=O)c1ccccc1C(=O)NCCCC,6.3%[59 µM],?,?,14.1µM*,4.0%
CC(=O)c1c(C)[nH]c(C(=O)OCC(=O)C(C)(C)C)c1C,-12.6%[2.33 µM],0.4%,16.3%,-25.6%,?
COc1ccccc1CNC(=O)CSc1nc(C)cs1,12.3%,-3.4%,39.6%,-4.8%,-2.4%
CCCCOP(=O)(c1ccc(N(C)C)cc1)C(O)c1ccncc1 (stereo not given),?,22.8%,32.3%,-16.7%,?
O=C(C(Cl)Cl)N1CCN(Cc2ccccc2)CC1,-5.9%,-2.0%,29.6%,6.1%,-2.2%
O=C(c1c[nH]c(C(=O)C(Cl)(Cl)Cl)c1)c1c(F)cccc1F,-41.2%,?,3.1%,22.4µM*,-23.5%
CCC(=O)NC(=S)Nc1ccc(S(=O)(=O)N2CCN(C)CC2)cc1,12.4%[59 µM],9.9%,14.3%,-30.6%,6.2%
Cc1ccc(N2CC(C)Cn3c2nc2c3c(=O)n(CC(=O)O)c(=O)n2C)cc1 (stereo not given),-0.4%[59 µM],1.1%,19.9%,-11.6%,-35.5%
CCOC(=O)c1ccc(OC(=O)c2cn(-c3cccc(OC)c3)c(=O)c3ccccc23)cc1,0.2%[59 µM],8.5%,24.5%[57 µM],-15.8%,5.7%
COc1ccccc1OCCNc1nc2c(c(=O)n(C)c(=O)n2C)n1C,18.6%[59 µM],-15.6%,-20.8%,22.4µM*,11.8%
O=C1N(C2CCCC2)C[C@@H]2C[C@@H](c3cccn3-c3nccs3)N3CCC[C@@]123,50.1µM*,9.8%,10.6%,-19.2%,-0.3%
CC1CCc2nc3ccc(S(=O)(=O)N4CCC(C(=O)NC5CCCC5)CC4)cc3c(C(=O)O)c2C1 (stereo not given),44.7µM*,2.5%,26.5%,-22.7%,-32.3%
COc1ccc(/C=C/C(=O)O)cc1Cl,-4.5%,0.2%,29.5%,-2.3%,4.0%
Cc1ccc(-n2c(=O)c3sccc3n(CC(=O)NCc3ccco3)c2=O)cc1,79.4µM*,0.3%,19.8%,-12.2%,14.1%
CC(C)(C)c1ccccc1NC(=O)CN1C(=O)NC(Cc2ccccc2)C1=O (stereo not given),-4.2%[0.501 µM],-0.6%,19.6%,-9.6%,70.8µM*
Cc1ccc(N2CC(C(=O)Nc3nnc(SCCC4OCCO4)s3)CC2=O)cc1 (stereo not given),12.6µM*,-0.8%,31.4%,-9.6%,-8.7%
CC(C)(C)c1ccc(-c2csc(NNC3=NCCCCC3)n2)cc1,12.6µM*,14.4%,?,?,?
CCSc1ccccc1C(=O)NCCCn1ccnc1,20µM*,-7.5%,29.2%,-30.7%,2.8%
C/C(=N\N1CCN(Cc2ccccc2Cl)CC1)c1ccc(F)cc1,.,8.0%,24.6%,-11.7%,-12.6%
COc1ccccc1NC(=O)N(Cc1cc2cc(OC)c(OC)cc2[nH]c1=O)CC1CCCO1 (stereo not given),12.4%[59 µM],-0.5%,30.7%,-15.2%,-10.4%
CCOC(=O)Nc1cc(C)c(Cl)cc1OC,19.0%[59 µM],-1.9%,-13.8%,21.5%,27.5%
CCC(=O)N1CCc2cc(S(=O)(=O)CCC(=O)Nc3ccc(OC)cc3)ccc21,.,2.8%,36.3%,10.9%,-2.9%
COc1cccc(-n2c(=O)c3cc(OC)c(OC)cc3n(CC(=O)Nc3ccc(F)cc3)c2=O)c1,-31.0%[59 µM],8.4%,20.4%,-5.8%,-9.0%
